Inconclusive results are not listed. Calls of active or inactive are those of the source. Unless noted, how the calls were made is not given here.
How the values were obtained:
[1] = qHTS profiling of the MIPE4 collection as inhibitors of Plasmodium falciparum (3D7) proliferation (AID 743344);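 further: scaled between DMSO vehicle wells and 0.29 µM artemisinin as full inhibition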; conditions: P. falciparum 3D7 in erythrocytes, SYBR Green DNA fluorescence, 72 h; at 28.5 µM unless noted
Summary of the method: (§1)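 Parasite DNA was quantified by SYBR Green I fluorescence (ex 485, em 535 nm) after overnight lysis in saponin/Triton buffer at room temperature. Cultures at 0.3% parasitemia and 2.5% hematocrit were first exposed to compound for 72 h at 37 C; signals were normalised to artemisinin (0.29 uM) and vehicle wells.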

[2] = qHTS profiling of the MIPE4 collection as inhibitors of Plasmodium falciparum (DD2) proliferation (AID 743345); conditions: P. falciparum Dd2 in erythrocytes, SYBR Green DNA, 72 h; at 28.5 µM unless noted
Summary of the method: as §1

[3] = qHTS profiling of the MIPE4 collection as inhibitors of Plasmodium falciparum (DD2) proliferation (Rep 2) (AID 743346); conditions: P. falciparum Dd2 in erythrocytes, SYBR Green DNA, 72 h; at 28.5 µM unless noted
Summary of the method: as §1

[4] = qHTS profiling of the MIPE4 collection as inhibitors of Plasmodium falciparum (HB3) proliferation (AID 743347);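 further: plate controls were DMSO vehicle wells for no effect and artemisinin wells for full effect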; conditions: P. falciparum HB3 in erythrocytes, SYBR Green DNA, 72 h; at 28.5 µM unless noted
Summary of the method: as §1

[5] = High-throughput drug toxicity screening in the BPDCN cell line Gen2.2 (AID 1224824); conditions: Gen2.2 BPDCN cells; at 45.8 µM (top of the series) unless noted;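 further: cells exposed to compounds for 48 h before reading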
Summary of the method: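 CellTiter-Glo luminescence read after 48 h compound exposure at 37 C defines viability; percent activity set with DMSO as 100% and bortezomib (9.2 uM final) as 0%. 500 exponentially growing cells per well, RPMI plus 10% FBS.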

[6] = High-throughput drug toxicity screening in the BPDCN cell line Cal-1 (AID 1224825); conditions: Cal-1 BPDCN cell viability, qHTS; at 45.8 µM (top of the series) unless noted
Summary of the method: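 Viability of the BPDCN line Cal-1 is measured as ATP-based luminescence (CellTiter-Glo) following 48 h incubation with compounds. Percent activity uses DMSO-treated wells as 100% and 9.2 uM bortezomib as 0%.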

[7] = qHTS assay for measurement of the activity of small molecule inhibitors on Zika virus induced Caspase-3 activity in human astrocytoma cells (AID 1224859; active means well fitted curve in the direction sought with a large enough effect; an effect the other way counts as inactive or inconclusive;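 further: plate controls were ZIKV-infected untreated cells for no effect and uninfected cells for full effect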)
Summary of the method: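 Caspase activation in ZIKV-infected SNB-19 cells (2 FFU/cell, 6 h) measured by Caspase-Glo 3/7 luminescence after 30 min RT; compound pre-incubated 1 h; normalised to uninfected and infected controls.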

[8] = qHTS Screen of the MIPE 4.0 Collection Against Ewings Sarcoma (RDES) (AID 1259252; active means well fitted curve in the direction sought with a large enough effect; an effect the other way counts as inactive or inconclusive; further: nearly all actives have a fitted effect of over 35% in size; further: potency means the concentration at half of the fitted maximal effect)
Summary of the method: (§2)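 Compound titrations go onto adherent log-phase cells 4 h after seeding, incubate 48 h at 37C, then CellTiter-Glo luminescence reports viability relative to DMSO and cell-free controls.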

[9] = qHTS Screen of the MIPE 4.0 Collection Against Ewings Sarcoma (TC71) (AID 1259253; active means well fitted curve in the direction sought with a large enough effect; an effect the other way counts as inactive or inconclusive; further: nearly all actives have a fitted effect of over 40% in size; further: potency means the concentration at half of the fitted maximal effect)
Summary of the method: as §2

[10] = qHTS Screen of the MIPE 4.0 Collection Against Ewings Sarcoma (EW8) (AID 1259255; active means well fitted curve in the direction sought with a large enough effect; an effect the other way counts as inactive or inconclusive; further: nearly all actives have a fitted effect of over 35% in size; further: potency means the concentration at half of the fitted maximal effect;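 on viability: 100% = DMSO-treated cells and 0% = medium-only wells without cells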)
Summary of the method: as §2

[11] = qHTS Screen of the MIPE 4.0 Collection Against Ewings Sarcoma (TC32) (AID 1259256; active means well fitted curve in the direction sought with a large enough effect; an effect the other way counts as inactive or inconclusive; further: nearly all actives have a fitted effect of over 45% in size; further: potency means the concentration at half of the fitted maximal effect)
Summary of the method: as §2

[12] = qHTS assay to identify small molecule inhibitors of chordoma cells - UCH-1 (AID 1259355; active means well fitted curve in the direction sought with a large enough effect; an effect the other way counts as inactive or inconclusive; further: on the % scale 0 is the no-effect control and ±100 the full control effect; nearly all actives have a fitted effect of over 55% in size)
Summary of the method: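 A 48hr growth-inhibition format: each drug tested at 15 concentrations together with added auranofin, camptothecin, doxorubicin, rubitecan and topotecan, with cell viability quantified as CellTiter-Glo luminescence.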

[13] = qHTS assay to identify small molecule inhibitors of chordoma cells - UCH-2 (AID 1259356; active means well fitted curve in the direction sought with a large enough effect; an effect the other way counts as inactive or inconclusive; further: on the % scale 0 is the no-effect control and ±100 the full control effect)
[14] = qHTS assay for measurement of the activity of small molecule inhibitors on Zika virus induced Caspase-3 activity in human iPSC derived neural progenitor cells (hNPCs) (AID 1224857; active means well fitted curve in the direction sought with a large enough effect; an effect the other way counts as inactive or inconclusive; further: % of control where 0% means no effect; nearly all actives have a fitted effect of over 65% in size)
Summary of the method: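 Zika virus (2 FFU/cell) infection of human iPSC-derived NPCs, 6 h, following 1 h compound preincubation. Read-out: Caspase-Glo 3/7 luminescence.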

[15] = qHTS profiling for inhibitors of Plasmodium falciparum (HB3) proliferation (AID 743324; active means well fitted curve in the direction sought with a large enough effect; an effect the other way counts as inactive or inconclusive;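 further: 100% = DMSO vehicle wells and 0% = artemisinin-treated control wells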); conditions: Plasmodium falciparum HB3 blood-stage proliferation; at 28.7 µM (top of the series) unless noted
Summary of the method: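 SYBR Green fluorescence (485 ex/535 em) of lysed cultures, incubated overnight at room temperature in the dark, quantifies parasite DNA. Infected erythrocytes at 0.3% parasitemia and 2.5% hematocrit were exposed 72 h; values normalized to DMSO and 0.29 uM artemisinin controls.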

[16] = Identifying Small Molecule Inhibitors of Pancreatic Cancer Stem Cells (SN12C, Spheroid) (AID 1259360; active means well fitted curve in the direction sought with a large enough effect; an effect the other way counts as inactive or inconclusive;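 further: 100% = DMSO-treated cells and 0% = wells without cells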); conditions: Potency: SN12C spheroid viability
Summary of the method: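 Adherent (2D) versus sphere (3D) formats; spheres generated 14 d in SCM beforehand. Compound transferred by pin tool after 4 h, 48 h incubation, CellTiter-Glo endpoint.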

Row | Structure (SMILES) | parasite growth, % of DMSO control [1] | parasite growth remaining, % of DMSO control (lower = more inhibition) [2] | parasite growth, % of control (lower = inhibition) [3] | growth, % of control [4] | cell viability, % of control (lower = more cytotoxic) [5] | viability (% of control) [6] | Potency [7] | Potency [8] | Potency [9] | Potency [10] | Potency [11] | outcome [12] | outcome [13] | Potency [14] | remaining proliferation (% of control), lower = more inhibition [15] [%] | Potency [16]
1 | CN1CCC(COc2cnc(-c3cccc(Cn4nc(-c5cccc(C#N)c5)ccc4=O)c3)nc2)CC1 | 10.4% | 10.5% | 15.3% | 4.54% | 92.7% | 5.37% | inactive | 7.43 µM (active) | 13.2 µM (active) |  |  |  |  |  |  | 
2 | Cc1nc(C(=O)NCC(=O)O)c(O)c2ccc(Oc3ccccc3)cc12 | 86.9% | 95.5% | 67.9% | 69.9% | 54.1% | 115% | inactive |  | inactive | inactive | inactive |  |  |  |  | 
3 | CNc1nc(-c2ccc3c(N)n[nH]c3c2)cc(N2C[C@@H](C(=O)NC3CCCCC3)CC[C@@H]2C)n1 | 5.06% | 8.54% | 11.4% | 4.91% | 6.94% | 18.1% |  | 6.62 µM (active) | 20.9 µM (active) |  | 6.62 µM (active) |  |  |  |  | 
4 | O=C(O)c1nc(=O)[nH]c(=O)[nH]1 | 88.8% [at 9.64 µM] | 106% [at 9.64 µM] | 93.6% [at 9.64 µM] | 89.9% [at 9.64 µM] | 161% [at 23.2 µM] | 99.2% [at 23.2 µM] | inactive | inactive |  |  | inactive | inactive | inactive |  |  | 
5 | Cc1cc(-c2ncc(CC(=O)Nc3ccc(-c4cnccn4)cn3)cc2C)ccn1 | 36.5% | 87.9% | 71.8% | 52.1% | 267% | 97% | inactive | 16.6 µM (active) |  |  |  |  |  |  |  | 
6 | CNC(=O)[C@H](Cc1ccccc1)NC(=O)[C@H](CC(C)C)[C@H](CSc1cccs1)C(=O)NO |  | 8.14% | 11.7% | 4.59% | 63.4% | 56.4% | inactive |  | 5.9 µM (active) | inactive | inactive |  |  |  |  | 
7 | COC(=O)[C@H](c1ccccc1Cl)N1CCc2sccc2C1 | 43.8% | 79% | 22.1% | 24.3% | 95.6% | 91.3% | inactive | inactive |  |  |  |  |  |  |  | 
8 | NC[C@H]1O[C@H](O[C@@H]2[C@@H](O)[C@@H](O[C@H]3O[C@H](CO)[C@@H](O)[C@H](N)[C@@H]3O)[C@H](N)C[C@@H]2N)[C@H](O)[C@@H](O)[C@H]1O |  | 100% | 80.6% | 66.9% | 161% | 98.4% | inactive | inactive | inactive |  |  |  |  |  |  | 
9 | COc1ccc2c(c1)c(C1=C(c3c[nH]c4ccccc34)C(=O)NC1=O)cn2CCCN(C)C | 5.52% | 8.71% | 12.5% | 5.22% | 8.51% | 8.47% | inactive | 0.0083 µM (active) |  |  |  |  |  |  |  | 
10 | N#Cc1c(N(CC(=O)O)CC(=O)O)sc(C(=O)O)c1CC(=O)O |  | 91.9% | 139% | 105% | 5.77% |  | inactive | inactive | inactive | inactive |  | inactive | inactive | inactive |  | 
11 | O=C(O)CCC=CCC[C@@H]1[C@H](N2CCCCC2)[C@@H](O)C[C@@H]1OCc1ccc(-c2ccccc2)cc1 | 67.9% | 92.8% | 62.3% | 63% | 169% | 63% | inactive | inactive | inactive |  | inactive |  |  |  |  | 
12 | Cn1cnc(-c2cc3nccc(Oc4ccc(NC(=S)NC(=O)Cc5ccccc5)cc4F)c3s2)c1 | 8.29% | 23.6% |  | 12% | 131% | 8.37% | inactive | 20.9 µM (active) |  |  |  |  |  |  |  | 
13 | CN1CCN(c2ncc(-c3cc(Cl)cc(Cl)c3Cl)c(N)n2)CC1 |  |  |  |  | 54.8% |  | inactive | inactive | 16.6 µM (active) | inactive |  |  |  | inactive |  | 
14 | CSc1cccc(Nc2ncc3cc(-c4c(Cl)cccc4Cl)c(=O)n(C)c3n2)c1 | 5.72% | 13.9% | 9.88% | 9.92% | 288% | 34.2% |  | 0.0935 µM (active) |  |  |  |  |  |  |  | 
15 | O=c1[nH]nc(OCCCc2ccc(Cl)cc2)c(NCc2cccnc2)c1Br | 6.4% | 6.08% | 30.4% | 10.3% | 9.32% | 8.48% | inactive | 18.7 µM (active) | 16.6 µM (active) |  |  |  |  |  |  | 
16 | Fc1ccc(CNc2ncnc3ccc(F)cc23)cc1 | 300% | 90.6% | 117% | 630% | 91.2% | 93.2% | inactive | 13.2 µM (active) |  |  |  |  |  |  |  | 
17 | COc1ccc(C=CC(=O)Nc2ccccc2C(=O)O)cc1OC | 24.6% | 90.5% | 48.9% | 32% | 188% | 104% |  | inactive |  | inactive | inactive |  |  |  |  | 
18 | CO[C@H]1O[C@@H]2O[C@@]3(C)CC[C@@H]4[C@@H](C)CC[C@@H]([C@H]1C)[C@@]24OO3 | 20.7% | 7.38% | 9.94% | 46% | 62.1% | 31.3% | inactive |  | 4.69 µM (active) | 5.9 µM (active) |  |  |  |  |  | 
19 | CN(C)CCCNC(=O)c1ccc(-c2cc(O)c3ncccc3c2)cc1 | 25.8% | 15.1% |  | 8.59% | 48.4% | 19.6% | inactive | 16.6 µM (active) |  | 14.8 µM (active) |  |  |  |  | 5.15 | inactive
